Compound activity from PubChem.
In the library only some 6.8% were active in any assay of this set; here they are far more common.
Pf Dd2 inh – P. falciparum Dd2 growth inhibition; AID 1159554; 94,000 tested, 2.3% active; activity change, % at 10 µM; SYBR Green, 72 h; active compounds read low; in the data active = activity change below about -80%; inconclusive = no clear call, values can overlap the other calls
C diff growth – blocks growth of Clostridium difficile. Clostridium difficile clinical isolate growth, OD600, 24 h; active compounds read low. growth activity, negative = inhibition, % at 16 µg/mL (by protocol). 86,000 tested, 0.25% active. AID 1259249;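 active = mean growth activity at or below -80% and every replicate also at or below -80%; inconclusive = mean at or below -80% but some replicate above -80%; inactive = mean growth activity above -80%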;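 note: 0% = DMSO wells and -100% = levofloxacin 16 µg/mL wells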
T cruzi growth-1 – blocks T. cruzi growth in NIH3T3 culture; inhibition, % at 8.34 µM; AID 624255; T. cruzi beta-gal in NIH3T3, GalScreen luminescence, 90 h; 77,000 tested, 5.9% active;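 active = mean inhibition above about 93%, with at least 55% of replicates each passing it, limit read from the data, passing the limit was not always enough; inconclusive = only one of those two conditions holds; inactive = neither condition holds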
T cruzi growth-2 – inhibitors of T. cruzi proliferation | shares compounds with T cruzi growth-1 | inhibition, % at 8.35 µM | 5,600 tested, 72% active | T. cruzi beta-gal in NIH3T3, GalScreen luminescence, 90 h;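 active = mean replicate inhibition above about 95% and at least 55% of replicates individually reaching it, limit read from the data; inconclusive = only one of the two criteria is met; inactive = neither criterion is met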
T cruzi growth-3 – Trypanosoma cruzi proliferation inhibition. T. cruzi beta-gal in NIH3T3, GalScreen luminescence, 90 h. inhibition, % at 2.09 µM. 5,600 tested, 21% active. shares compounds with T cruzi growth-1;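 active = mean inhibition above about 95%, with at least 55% of replicates also reaching it, limit read from the data; inconclusive = meets just one of the two conditions; inactive = meets neither condition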;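 note: plate controls were neutral control median for no effect and positive control median for full effect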
3T3 cytotox – NIH/3T3 (mouse) viability loss | shares compounds with T cruzi growth-1 | NIH/3T3 viability, CellTiter-Glo ATP luminescence, 90 h | cytotoxicity (signal decrease), % at 8.35 µM | 5,600 tested, 14% active;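 active = mean signal decrease across replicates above about 35% based on untreated-well scatter, with enough replicates individually passing, limit read from the data; inconclusive = no rule stated though some were filed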;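 note: 0% = median of neutral control wells and 100% = median of positive control wells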
NIH3T3 tox 2 – cytotoxicity in mouse NIH/3T3 fibroblasts | shares compounds with T cruzi growth-1 | 5,600 tested, 56% active | NIH/3T3 viability, CellTiter-Glo ATP luminescence, 90 h | inhibition, % at 24.9 µM;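 active = mean loss of cell viability signal at or above a set limit, and enough replicates individually reaching it; inconclusive = meets only the mean limit or only the replicate share; inactive = meets neither condition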;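 note: 0% = median of neutral control wells and 100% = median of positive control wells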
* hit, by the source's call; ? = inconclusive; . = no result shown.

SMILES	Pf Dd2 inh	C diff growth	T cruzi growth-1	T cruzi growth-2	T cruzi growth-3	3T3 cytotox	NIH3T3 tox 2
C[C@@H]1CN([C@H](C)CO)C(=O)c2cc(NC(=O)Nc3ccc(C(F)(F)F)cc3)ccc2O[C@@H](C)CCCCO[C@@H]1CN(C)CC1CCCCC1	-64	-63	?	?	112*	118*	105*
CC=Cc1ccc2n(c1=O)C[C@@H]1[C@@H](CO)[C@H](C(=O)N(C)C)[C@H]2N1C(=O)c1ccccc1 (mixture of isomers)	-8	-4	-3	.	.	.	.
C[C@@H]1CN([C@@H](C)CO)C(=O)c2cc(NC(=O)Cc3cn(C)c4ccccc34)ccc2O[C@H]1CN(C)S(=O)(=O)c1ccccc1	-22	6	39	.	.	.	.
COc1cccc(S(=O)(=O)N(C)C[C@H]2Oc3cc(C4=CCCCC4)ccc3S(=O)(=O)N([C@@H](C)CO)C[C@@H]2C)c1	-37	8	.	.	.	.	.
C[C@H](CO)N1C[C@H](C)[C@@H](CN(C)C(=O)CCN2CCCCC2)Oc2ncc(C#Cc3ccccc3)cc2C1=O	-66	7	29	.	.	.	.
OC[C@@H]1[C@@H](c2ccc(C3=CCCC3)cc2)[C@@H]2CN(CCC(F)(F)F)CCCCN12	-27	-10	89	.	.	.	.
Cc1noc(C)c1S(=O)(=O)N(C)C[C@H]1OCCCC[C@@H](C)Oc2ccc(NS(=O)(=O)c3ccc(F)cc3)cc2C(=O)N([C@H](C)CO)C[C@@H]1C	-33	-7	3	.	.	.	.
Cc1noc(C)c1NC(=O)N(C)C[C@@H]1Oc2ncc(/C=C/c3ccccc3)cc2C(=O)N([C@H](C)CO)C[C@@H]1C	41	-5	.	.	.	.	.
C[C@@H]1CN([C@H](C)CO)C(=O)Cc2cc(NC(=O)CCN3CCOCC3)ccc2O[C@@H]1CN(C)S(=O)(=O)c1ccccc1	3	1	.	.	.	.	.
O=C(c1ccccc1)N1CC[C@@H]2[C@H](CO)Nc3ccc(C#Cc4ccccc4F)cc3[C@@H]21	-30	-34	105*	104*	72	45*	106*
Cc1ccc(S(=O)(=O)N(C)C[C@H]2OCCCC[C@H](C)Oc3ccc(NS(=O)(=O)c4ccc(F)cc4)cc3C(=O)N([C@@H](C)CO)C[C@@H]2C)cc1	-71	1	115*	104*	84	-22	-23
C[C@H](CO)N1C[C@H](C)[C@@H](CN(C)C(=O)Nc2ccccc2C(F)(F)F)OCc2ccccc2-c2c(n(C)c3ccccc23)C1=O	-30	66	.	.	.	.	.
Cc1noc(C)c1S(=O)(=O)N(C)C[C@@H]1OCCCC[C@@H](C)Oc2ccc(NS(=O)(=O)c3ccc(F)cc3)cc2C(=O)N([C@H](C)CO)C[C@H]1C	-66	-10	?	44	57	-19	-19
C[C@@H]1CN([C@H](C)CO)S(=O)(=O)c2ccc(-c3cncnc3)cc2O[C@H]1CN(C)Cc1ccccc1	-34	-3	?	91	64	52*	68*
Cc1ccccc1-c1ccc([C@H]2[C@@H](CO)N3CCCCN(C(=O)CN4CCOCC4)C[C@@H]23)cc1	34	-15	?	83	59	29	29
COc1ccccc1C#Cc1ccc([C@H]2[C@@H](C#N)N(C(=O)C3CC3)[C@@H]2CO)cc1	-42	-1	97*	101*	107*	30	50*
CCCC(=O)Nc1ccc2c(c1)OC[C@H](C)N(Cc1ccccc1)C[C@@H](C)[C@@H](OC)CN(C)C2=O	-5	.	17	.	.	.	.
CC(=O)N1CCCCN2[C@H](C1)[C@@H](c1ccc(C#Cc3ccccc3F)cc1)[C@@H]2CO	-21	-12	112*	?	28	30	106*
C[C@H](CO)N1C[C@H](C)[C@H](CN(C)Cc2ccc(C(=O)Nc3ccccc3N)cc2)Oc2c(NS(=O)(=O)c3cccs3)cccc2C1=O	-63	.	107*	99*	84	3	26*
COCC(=O)N1C[C@@H](C)[C@@H](OC)CN(C)C(=O)c2cc(NC(=O)c3cc(C)on3)ccc2OC[C@H]1C	1	.	71	.	.	.	.
COc1ccccc1-c1cn(CC[C@@H]2CC[C@H](NC(=O)C3CCOCC3)[C@@H](CO)O2)nn1	17	.	6	.	.	.	.
C[C@H](CO)N1C[C@H](C)[C@H](CN(C)C(=O)C2CCC2)Oc2cc(C#CCN(C)C)ccc2S1(=O)=O	-20	-3	?	114*	98*	-10	3
O=C(C[C@@H]1C[C@@H]2c3cc(NC(=O)c4ccc5c(c4)OCO5)ccc3O[C@@H]2[C@@H](CO)O1)NCc1cc(F)ccc1F	-7	.	99*	68	15	6	-2
COc1ccc(NC(=O)Nc2cccc3c2O[C@@H](CN(C)S(=O)(=O)c2ccc(Cl)cc2)[C@H](C)CN([C@H](C)CO)C3=O)cc1	-22	8	26	.	.	.	.
Cc1ccc(S(=O)(=O)Nc2ccc3c(c2)C(=O)N([C@@H](C)CO)C[C@H](C)[C@H](CN(C)C(=O)Nc2ccccc2)OCCCC[C@H](C)O3)cc1	-38	.	-27	.	.	.	.
SMILES	Pf Dd2 inh	C diff growth	T cruzi growth-1	T cruzi growth-2	T cruzi growth-3	3T3 cytotox	NIH3T3 tox 2
C[C@H]1CN([C@@H](C)CO)S(=O)(=O)c2ccc(-c3cccc(F)c3)cc2O[C@@H]1CN(C)S(=O)(=O)c1ccccc1	-39	-3	120*	96*	86	37*	41*
C[C@@H]1CCCCO[C@H](CN(C)Cc2ccc3c(c2)OCO3)[C@H](C)CN([C@H](C)CO)C(=O)c2cc(NS(=O)(=O)c3ccc(F)cc3)ccc2O1	-63	.	86	.	.	.	.
Cc1cccc(-c2ccc([C@H]3[C@@H](CO)N4CCCCN(S(=O)(=O)c5ccccc5C)C[C@H]34)cc2)c1	-73	-9	75	.	.	.	.
N#C[C@@H]1[C@H](c2ccc(C#CC3CCCC3)cc2)[C@@H](CO)N1C(=O)Cc1ccccn1	-76	-3	.	.	.	.	.
COc1ccc(CN(C)C[C@H]2OCCCC[C@@H](C)Oc3ccc(NC(=O)Nc4ccc(F)cc4)cc3C(=O)N([C@H](C)CO)C[C@H]2C)cc1	-58	10	86	.	.	.	.
O=S(=O)(Cc1ccccc1)N1CCCCN2[C@H](C1)[C@@H](c1ccc(-c3ccccc3)cc1)[C@@H]2CO	-18	-10	115*	101*	89	22	96*
CC(C)NC(=O)N(C)C[C@@H]1OCCCC[C@H](C)Oc2ccc(NC(=O)c3ccccc3)cc2C(=O)N([C@@H](C)CO)C[C@H]1C	-36	13	17	.	.	.	.
COc1ccc(CN(C)C[C@H]2Oc3ccc(NS(=O)(=O)c4c(C)noc4C)cc3CC(=O)N([C@@H](C)CO)C[C@H]2C)cc1	3	19	20	.	.	.	.
O=S(=O)(Cc1ccccc1)N1CCCCN2[C@H](CO)[C@@H](c3ccc(-c4ccc(F)cc4)cc3)[C@@H]2C1	0	35	109*	108*	52	23	102*
